Active and inactive are the calls of the source.
What was measured:
Albumin (Bos taurus) = Albumin (Bos taurus) (UniProt P02769); assay: compounds binding labelled BSA control protein – biochemical, small-molecule microarray, Alexa647 label, 635/667 nm fluorescence, artefact control for SMM control protein annotation, profiling panel (AID 1118); conditions: BSA-A647 binding, fluorescence 635 nm, higher = more signal;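 also: score merges 667 nm emission intensity and signal-to-noise per printed compound spot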
[1] = probe aXIP binding to arrayed compounds – biochemical, NeuroSMM set, 635/667 nm fluorescence, primary screen (AID 1119); conditions: small-molecule microarray, higher = more signal, called active from +8 up or from −8 down;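 also: probe is the protein aXip251-270 applied at 1 µg/mL to compound-printed slides; binding of probe to printed compounds measured as 667 nm fluorescence plus signal to noise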
[2] = probe aNOTCH3 binding on compound microarray – biochemical, small-molecule microarray, 635/667 nm fluorescence, primary screen (AID 1120); conditions: higher = more signal;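 also: probe is a biotin-tagged antibody raised against NOTCH3 rather than NOTCH3 protein; score merges spot fluorescence near 667 nm with spot signal to noise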
[3] = probe aNOTCH2 binding on compound microarray – biochemical, small-molecule microarray, 635/667 nm fluorescence, primary screen (AID 1121); conditions: higher = more signal;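 also: score merges feature fluorescence read at 667 nm with its signal to noise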
[4] = target: Carbonic anhydrase 2 (Homo sapiens) (UniProt P00918); assay: compounds binding carbonic anhydrase 2 – biochemical, small-molecule microarray, Alexa647-labelled CAII, profiling panel (AID 1122); conditions: CAII-A647 binding fluorescence, higher = more signal
[5] = COS7 lysate on small-molecule microarray, probe aHis, 635 nm (AID 1123); conditions: COS7 cell lysate, fluorescence, higher = more signal;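 also: z-score combines 667nm fluorescence intensity with signal-to-noise per printed compound spot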
[6] = probe aLAP1 signal on lysate-treated microarray – cell lysate, small-molecule microarray, COS7 lysate, primary screen (AID 1124); conditions: probe aLAP1, fluorescence, higher = more signal;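 also: lysate comes from COS7 cells expressing LAP1 and is applied at 0.3 µg/mL; score merges spot fluorescence near 667 nm with signal-to-noise over triplicate slides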
Sam68 (KHDRBS1) = assay: compounds binding KHDRBS1 protein – biochemical, small-molecule microarray, 635 nm fluorescence, primary screen (AID 1125); conditions: higher = more signal;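 also: score merges 667 nm channel intensity with signal to noise over triplicate slides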
[7] = tested on: Chordin-like protein 2 (CHRDL2); assay: compounds binding chordin-like 2 – biochemical, small-molecule microarray, 635 nm fluorescence, primary screen (AID 1126); conditions: fluorescence 635 nm, higher = more signal;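 also: printed compound slides probed with Chrdl2 protein at 4 µg/mL for 1 h at 4 C; score merges 667 nm emission intensity with signal to noise over three replicate slides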
[8] = target: Concanavalin-A (Canavalia ensiformis) (UniProt P02866); assay: compounds binding concanavalin A lectin – biochemical, small-molecule microarray, Alexa647 label, 635 nm, artefact control for SMM control protein annotation, primary screen (AID 1127); conditions: ConA-A647 binding fluorescence, higher = more signal;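 also: z combines 667 nm emission intensity with signal-to-noise across three replicate slides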
[9] = compounds binding Alexa647 anti-His antibody – biochemical, small-molecule microarray, 635 nm fluorescence, artefact control for SMM control protein annotation, primary screen (AID 1128); conditions: higher = more signal;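 also: score merges feature fluorescence with signal-to-noise for each printed compound spot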
[10] = tested on: Human papillomavirus type 1a E7 protein (residues 1-88); assay: HPV1a E7 small-molecule binders, primary screen, biochemical, small-molecule microarray, residues 1-88, 635 nm (AID 1129); conditions: small-molecule microarray binding, fluorescence 635 nm; higher = more signal
[11] = target: Focal adhesion kinase 1 (Homo sapiens) (UniProt Q05397); assay: PTK2 protein binding on printed compound slides – biochemical, small-molecule microarray, 635/667 nm fluorescence, BSA, DTT, primary screen (AID 1130); conditions: 635 nm fluorescence, higher = more signal;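 also: composite of spot emission at 667 nm and signal to noise over triplicate slides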
[12] = tested on: Fibrinogen (Alexa647-labelled); assay: Alexa647-fibrinogen binding to printed small molecules – biochemical, small-molecule microarray, 635/667 nm fluorescence, artefact control for SMM control-protein annotation, profiling panel (AID 1131); conditions: fibrinogen-A647 binding fluorescence, higher = more signal;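 also: z-score merges 667 nm fluorescence with per-spot signal-to-noise over triplicate slides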
[13] = target: Follistatin (Homo sapiens) (UniProt P19883); assay: FST protein binding to printed compounds – biochemical, small-molecule microarray, 635/667 nm fluorescence, primary screen (AID 1132); conditions: 635 nm fluorescence, higher = more signal
[14] = target: Fibroblast growth factor 2 (Homo sapiens) (UniProt P09038); assay: basic fibroblast growth factor binding to printed compounds – biochemical, small-molecule microarray, 635/667 nm fluorescence, primary screen (AID 1133); conditions: FGF2, fluorescence 635/667, higher = more signal
[15] = JC-1 mitochondrial potential readout, lung cancer cells – cell-based, A549, JC-1 fluorescence, basal, 24 h, 100 nL, profiling panel (AID 1138); conditions: higher = more signal;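 also: A549 lung adenocarcinoma cells under basal conditions with no added stimulus; test concentration not given here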
Lefty1 = Lefty1 protein binding to printed compounds – biochemical, small-molecule microarray, 635/667 nm fluorescence, primary screen (AID 1139); conditions: fluorescence 635/667, higher = more signal
[16] = tested on: wheat germ agglutinin (Triticum aestivum), Alexa647-labelled; assay: Alexa647-WGA lectin binding to printed small molecules – biochemical, small-molecule microarray, 635/667 nm fluorescence, artefact control for SMM control-protein annotation, profiling panel (AID 1140); conditions: WGA-A647 binding, 635 nm fluorescence, higher = more signal;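 also: score merges 667 nm feature emission with signal to noise over triplicate slides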
[17] = target: Luciferin 4-monooxygenase (Photinus pyralis) (UniProt P08659); assay: inhibition of purified Photinus pyralis luciferase – biochemical, luminescence, purified enzyme, 2006 set, primary screen (AID 1141); conditions: purified firefly luciferase, SteadyGlo luminescence, 30 min; higher = more signal, called active from +8 up or from −8 down;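 also: cell-free assay with purified firefly luciferase at 100 ng per well in PBS; test concentration not given here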
Luciferin 4-monooxygenase (Photinus pyralis), sequence (P08659 whole entry, looked up): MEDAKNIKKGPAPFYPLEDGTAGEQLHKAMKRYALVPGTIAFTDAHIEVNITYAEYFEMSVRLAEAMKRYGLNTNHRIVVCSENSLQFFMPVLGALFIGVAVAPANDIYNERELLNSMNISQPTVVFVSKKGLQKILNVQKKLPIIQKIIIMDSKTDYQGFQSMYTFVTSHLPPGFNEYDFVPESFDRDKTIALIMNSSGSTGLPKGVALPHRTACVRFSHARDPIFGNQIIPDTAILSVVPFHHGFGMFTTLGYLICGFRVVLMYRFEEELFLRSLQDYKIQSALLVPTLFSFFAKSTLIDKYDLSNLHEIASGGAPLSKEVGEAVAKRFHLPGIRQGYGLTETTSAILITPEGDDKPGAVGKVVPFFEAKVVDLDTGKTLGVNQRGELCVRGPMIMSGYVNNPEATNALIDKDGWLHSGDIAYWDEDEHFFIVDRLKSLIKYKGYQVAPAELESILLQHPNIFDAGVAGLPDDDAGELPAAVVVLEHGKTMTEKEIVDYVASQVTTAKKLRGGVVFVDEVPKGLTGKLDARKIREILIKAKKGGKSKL

Focal adhesion kinase 1 (Homo sapiens), sequence (Q05397 whole entry, looked up): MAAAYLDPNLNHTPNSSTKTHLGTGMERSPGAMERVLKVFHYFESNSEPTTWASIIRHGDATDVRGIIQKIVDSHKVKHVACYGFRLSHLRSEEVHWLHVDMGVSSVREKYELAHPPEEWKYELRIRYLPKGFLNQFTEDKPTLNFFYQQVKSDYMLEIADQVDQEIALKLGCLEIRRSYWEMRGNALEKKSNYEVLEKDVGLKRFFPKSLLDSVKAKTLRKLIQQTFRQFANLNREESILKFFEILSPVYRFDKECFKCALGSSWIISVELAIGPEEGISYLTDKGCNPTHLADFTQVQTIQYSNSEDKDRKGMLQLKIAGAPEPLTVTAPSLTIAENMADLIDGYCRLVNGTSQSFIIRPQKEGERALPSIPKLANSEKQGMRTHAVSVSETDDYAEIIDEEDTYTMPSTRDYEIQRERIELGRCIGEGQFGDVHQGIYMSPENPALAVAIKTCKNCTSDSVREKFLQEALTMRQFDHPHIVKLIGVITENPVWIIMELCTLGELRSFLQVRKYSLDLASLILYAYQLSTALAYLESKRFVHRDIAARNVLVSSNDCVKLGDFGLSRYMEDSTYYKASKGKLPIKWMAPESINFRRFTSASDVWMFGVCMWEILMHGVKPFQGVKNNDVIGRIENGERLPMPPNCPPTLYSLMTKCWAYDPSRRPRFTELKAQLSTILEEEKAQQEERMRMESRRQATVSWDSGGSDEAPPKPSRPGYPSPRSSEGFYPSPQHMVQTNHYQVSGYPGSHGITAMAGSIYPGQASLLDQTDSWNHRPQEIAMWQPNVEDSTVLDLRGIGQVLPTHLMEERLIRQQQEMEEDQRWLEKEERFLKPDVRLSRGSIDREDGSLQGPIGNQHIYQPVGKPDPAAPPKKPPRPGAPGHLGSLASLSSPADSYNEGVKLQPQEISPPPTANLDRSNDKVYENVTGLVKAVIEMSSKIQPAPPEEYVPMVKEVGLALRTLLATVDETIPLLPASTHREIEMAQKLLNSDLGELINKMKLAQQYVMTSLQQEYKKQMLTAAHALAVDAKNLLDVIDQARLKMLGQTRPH
Concanavalin-A (Canavalia ensiformis), sequence (P02866 whole entry, looked up): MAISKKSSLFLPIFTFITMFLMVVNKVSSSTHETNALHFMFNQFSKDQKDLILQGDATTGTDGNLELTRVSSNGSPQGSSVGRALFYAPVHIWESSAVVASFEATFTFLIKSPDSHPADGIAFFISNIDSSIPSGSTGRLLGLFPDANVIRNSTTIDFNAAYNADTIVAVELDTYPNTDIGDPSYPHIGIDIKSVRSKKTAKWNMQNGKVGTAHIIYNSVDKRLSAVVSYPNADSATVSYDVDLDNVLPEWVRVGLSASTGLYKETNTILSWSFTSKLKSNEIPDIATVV
Follistatin (Homo sapiens), sequence (P19883 whole entry, looked up): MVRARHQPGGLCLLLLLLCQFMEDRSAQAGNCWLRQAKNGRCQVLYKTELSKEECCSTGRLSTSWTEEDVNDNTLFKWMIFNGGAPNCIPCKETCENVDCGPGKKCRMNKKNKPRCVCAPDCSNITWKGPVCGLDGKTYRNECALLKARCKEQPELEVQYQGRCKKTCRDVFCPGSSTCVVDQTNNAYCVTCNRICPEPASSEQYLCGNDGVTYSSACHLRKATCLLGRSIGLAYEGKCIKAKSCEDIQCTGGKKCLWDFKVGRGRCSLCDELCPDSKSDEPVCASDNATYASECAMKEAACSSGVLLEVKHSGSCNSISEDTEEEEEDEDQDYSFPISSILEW
Fibroblast growth factor 2 (Homo sapiens), sequence (P09038 whole entry, looked up): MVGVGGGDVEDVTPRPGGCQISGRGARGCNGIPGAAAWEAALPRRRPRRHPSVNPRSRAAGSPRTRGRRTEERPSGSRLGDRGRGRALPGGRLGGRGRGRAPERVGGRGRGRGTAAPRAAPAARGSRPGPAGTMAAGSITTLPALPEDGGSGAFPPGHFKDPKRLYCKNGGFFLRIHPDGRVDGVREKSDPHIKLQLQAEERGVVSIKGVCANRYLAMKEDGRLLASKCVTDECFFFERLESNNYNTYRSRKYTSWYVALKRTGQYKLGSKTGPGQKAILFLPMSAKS
Albumin (Bos taurus), sequence (P02769 whole entry, looked up): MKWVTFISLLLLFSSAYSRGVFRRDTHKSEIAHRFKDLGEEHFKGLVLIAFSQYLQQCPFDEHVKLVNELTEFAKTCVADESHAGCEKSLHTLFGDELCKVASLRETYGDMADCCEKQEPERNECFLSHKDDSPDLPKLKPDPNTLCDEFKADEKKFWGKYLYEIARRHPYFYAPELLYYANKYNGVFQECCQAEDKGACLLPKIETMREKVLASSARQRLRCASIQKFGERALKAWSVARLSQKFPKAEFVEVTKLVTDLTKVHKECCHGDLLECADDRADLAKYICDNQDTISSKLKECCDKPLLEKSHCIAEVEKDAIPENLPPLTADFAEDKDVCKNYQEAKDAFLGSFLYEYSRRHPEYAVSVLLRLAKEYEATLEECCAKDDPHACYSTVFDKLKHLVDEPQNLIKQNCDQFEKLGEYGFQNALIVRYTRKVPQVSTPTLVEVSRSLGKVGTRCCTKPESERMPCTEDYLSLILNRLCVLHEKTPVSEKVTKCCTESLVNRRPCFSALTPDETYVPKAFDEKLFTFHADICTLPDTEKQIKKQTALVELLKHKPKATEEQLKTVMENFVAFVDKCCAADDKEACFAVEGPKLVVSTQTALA

SMILES | composite z-score (Albumin (Bos taurus)) | composite Z-score [1] | composite z-score [2] | composite z-score [3] | composite z-score [4] | composite z-score [5] | composite z-score [6] | composite z-score (Sam68 (KHDRBS1)) | composite z-score [7] | composite z-score [8] | composite z-score [9] | composite z-score [10] | composite z-score [11] | composite z-score [12] | composite z-score [13] | composite z-score [14] | z-score [15] | composite z-score (Lefty1) | composite z-score [16] | z-score [17]
CC[C@H]1C2=C3C(CC[C@H]4C(OCc5ccc(F)cc5C(F)(F)F)OC[C@](C)([C@@H]34)N(C(=O)OC(C)(C)C)C2)C(COC(C)=O)C1COC(C)=O (stereo not given in full) | 0.761 | -0.0238 (inactive) | 0.335 | 0.173 | 0.345 | 2.76 | 0.2 | 1.29 | -1.23 | 0.957 | 1.3 | 1.17 | 0.178 | 0.945 | 0.165 | -1.19 | 1.74 | -0.256 | 0.509 | 1.17 (inactive)
COC(=O)[C@@]1(Cc2ccccc2)[C@H]2c3cc(C(=O)N(C)C)n(Cc4ccc(Cl)c(C(F)(F)F)c4)c3C[C@H]2CN1C(=O)c1ccccc1 | 0.811 | -0.215 (inactive) | 0.745 | 0.445 | 0.668 | 1.9 | 0.402 | 1.2 | -0.123 | 0.95 | 1.17 | 1.16 | -0.104 | 0.93 | 1.22 | 0.33 | 0.32 | 1.33 | 0.674 | 1.52 (inactive)
CC(C)C(=C=CC[C@H](O)c1cccc(OCCO)c1)C[C@H](O)c1ccccn1 | 0.481 | -0.128 (inactive) | -0.0647 | -0.146 | 0.811 | 0.48 | 0.182 | 0.353 | -0.0719 | 0.13 | 0.474 | 0.534 | 0.0358 | -1.37 | 0.972 | 0.236 | 0.717 | 0.788 | 0.641 | -0.147 (inactive)
COc1ccc(C(O)C2C=CC3C(=O)N(C)C(=O)C3N2Nc2ccccc2)cc1 (stereo not given) | 0.986 | 0.195 (inactive) | 0.344 | 0.0753 | 0.376 | 2.87 | 0.388 | 1.28 | -0.224 | 1.17 | 0.908 | 1.24 | 0.368 | 0.925 | 0.578 | 0.0159 | 0.436 | -0.341 | 1.08 | -1.17 (inactive)
CC1CC/C=C\[C@H]2OC34C=CCN(C(C)C)C(=O)[C@H]3N(C(C)CO)C(=O)[C@@H]4C2C(=O)O1 (stereo not given in full) | 0.702 | 0.439 (inactive) | -0.162 | -0.115 | 0.418 | -0.406 | -0.108 | -0.26 | -0.337 | -0.0657 | -0.112 | -0.504 | -0.205 | -1.22 | 0.305 | -0.455 | 0.501 | 0.572 | 0.748 | -0.316 (inactive)
CCCC=C(CCC)[C@@H](NC(=O)c1ccc(C(=O)OC)cc1)c1ccc(C(=O)OC)cc1 | 0.781 | 0.0466 (inactive) | 0.0847 | 0.0522 | 0.203 | 2.45 | 0.718 | 0.417 | 0.031 | 0.251 | -0.202 | 0.33 | 0.723 | 0.146 | 0.0388 | -1.47 | -0.699 | -0.799 | 0.315 | 1.3 (inactive)
[N-]=[N+]=NCc1ccccc1C[C@@]1(C(=O)NCCN2CCOCC2)N=C(c2ccc(OCCCO)cc2)O[C@@H]1c1ccccc1 | 0.818 | 1.03 (inactive) | 0.307 | -0.106 | 0.655 | 2.77 | 0.136 | 1.19 | -0.879 | 0.944 | 1.42 | 1.18 | 0.444 | 0.947 | 1.23 | -0.426 | 1.44 | 0.573 | 0.639 | -1.04 (inactive)
COc1cc2c(cc1O)C(C)N(Cc1sc3ccccc3c1Cl)CC2 (stereo not given) | 1.01 | -0.768 (inactive) | -0.014 | -0.0158 | 0.937 | 0.477 | -0.181 | -1.44 | -1.9 | -1.53 | -0.119 | -1.14 | -0.439 | -2.68 | -0.678 | -1.11 | 0.218 | -1.44 | 0.358 | 1.39 (inactive)
CCCCN1CC=CC23O[C@@H]4/C=C\CCCOC(=O)C4[C@H]2C(=O)N(CCCCCCO)[C@@H]3C1=O (stereo not given in full) | -0.768 | 0.276 (inactive) | -0.165 | -0.172 | 0.83 | 1.66 | 1.17 | 0.177 | -1.87 | -0.535 | 0.193 | -0.0399 | 0.0326 | -1.21 | -1.02 | -0.621 | 1.56 | -0.331 | -0.13 | -0.0067 (inactive)
[N-]=[N+]=NCc1ccccc1[C@H]1OC(c2ccc(OCCCO)cc2)=N[C@@]1(Cc1ccccc1N=[N+]=[N-])C(N)=O | 0.884 | 0.385 (inactive) | 0.339 | -0.229 | 0.743 | 2.72 | -0.182 | 1.27 | -0.0265 | 1.08 | 1.03 | 1.14 | 0.579 | 1.01 | 1.21 | 0.27 | 0.145 | 0.174 | 1.21 | -3.23 (inactive)
CC[C@@H](O[Si](C#C[Si](C(C)C)(C(C)C)C(C)C)(C(C)C)C(C)C)c1cn(Cc2cccc(Cl)c2)nn1 | 0.0711 | -0.0359 (inactive) | -0.119 | -0.0495 | 0.226 | 0.233 | 0.773 | 1.04 | 0.451 | 0.68 | 0.448 | 0.79 | 0.357 | 0.377 | 0.371 | 0.46 | -0.153 | 0.809 | 0.23 | 0.433 (inactive)

From PubChem BioAssay
